The values that follow come from PubChem BioAssay AID588334 (Broad Institute, 2011).

About 2,300 (0.77%) of roughly 300,000 compounds were called active. This is one part of a sample in which actives are shown more often than they occur. Unmarked numbers belong to inactive results.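 The calls were made as follows: active = mean activation of at least 80% with every replicate also reaching 80%; inconclusive = mean reaches 80% but some replicate falls short; inactive = the rest.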

This experiment is described as follows: activators of MITF-driven TRPM1 promoter reporter, primary screen, cell-based, SK-MEL-5, luciferase, single point (AID 588334).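 Also: 0% = neutral control wells and 100% = parthenolide positive control wells.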 As to conditions: SK-MEL-5 TRPM1-promoter luciferase, 24 h; at 12.5 µM; hits give high values; % of positive control, neutral wells = 0.
For the molecule `COc1ccc(C(=O)NC2=NCCS2)c(OC)c1`, the activation was 33.9%.

Take `CC(C)C[C@H]1CN([C@@H](CC(C)C)CN2CCC[C@@H]2CN2C(=O)C(=O)NC[C@@H]2Cc2ccccc2)C(=O)C(=O)N1CCc1ccccc1`: the activation was 2.67%.

For the molecule `CCNC(=O)N(CC)C[C@H]1N[C@@](CC)(C(=O)OC)[C@H]2C(=O)N(Cc3ccccc3)C(=O)[C@@H]12`, the activation is 0.033%.

With `O=C1CC(c2ccccc2)=NN1c1ccc([N+](=O)[O-])cc1`, the activation is 29.1%.

For the molecule `O=C(CSc1nnc(-c2ccco2)n1CC1CCCO1)c1ccccc1` (stereo unspecified), the activation is 5.67%.

As to `Cc1ccc(NC(=S)NCc2ccccc2Cl)c(C)c1`, the activation was -11.2%.

In the case of `Cc1ccc(C(=O)O)c(NC=O)c1OCc1ccccc1`, the activation was 11%.

As for `COc1ccc2[nH]c3c(c2c1)CCN1C(=O)C(CC(=O)NCc2cccc(C(F)(F)F)c2)C[C@H](C(=O)N2CCOCC2)[C@@]31C` (stereo partly specified), the activation is 2.71%.

As for `COc1ccc(CC(=O)NC(C)c2ccc(Cl)c(Cl)c2)cc1S(=O)(=O)N1CCOCC1` (stereo unspecified), the activation was 6.68%.

As to `CC(C)(C)c1ccc(/C=C/C(=O)Nc2ncccn2)cc1`, the activation is 118% (active).

With `CCc1c(C)c2ccc(OC3CCCCC3=O)cc2oc1=O` (stereo unspecified), the activation was 92.6% (active).

Turning to `CCc1ccccc1OCC(=O)Nc1ccc2c(c1)OCCO2`, the activation is 89.7% (active).

`O=C(COC(=O)c1ccccc1C(=O)c1ccccc1)c1ccco1`: the activation is 1.5%.

As for `CN(C)S(=O)(=O)c1ccc2oc(SCC(=O)Nc3ccccc3F)nc2c1`, the activation is 114% (active).

Regarding `O=C(NN=Cc1ccccc1O)NN=Cc1ccccc1O`, the activation is -21.8%.

Regarding `O=C(C[C@H]1C[C@H](C(=O)N2CCOCC2)[C@@]2(CCC3CCCC3)c3[nH]c4ccc(Cl)cc4c3CCN2C1=O)NCc1ccco1`, the activation was -16.1%.

As to `O=c1c(Cl)c(NC2CC2)cnn1-c1ccccc1`, the activation is 6.24%.

`CCC1([N+](=O)[O-])COC(c2ccc(C(C)C)cc2)OC1` (stereo unspecified): the activation is 53.9%.

For the molecule `Clc1ccc(-c2csc(-c3ccncc3)n2)cc1`, the activation is 33.5%.

Regarding `S=C(Nc1ccccc1)Nc1ccc2ccccc2c1`, the activation is 1.98%.

On to `CS(=O)(=O)N1CCN(C(=O)Cc2ccccc2)CC1`, for which the activation was -6.87%.

As to `CC1CCCN(c2ccc(C(=O)NCCc3ccccc3)cn2)C1` (stereo unspecified), the activation is 126% (active).

With `CCN(CC)S(=O)(=O)c1ccc(C)c(NC(=O)COc2ccc(Br)cc2Cl)c1`, the activation is -17.2%.

As for `Cc1ccc(-c2nc(-c3ccncc3)no2)c(C)c1`, the activation is 70.8%.

Turning to `NC(=O)c1ncn([C@@H]2O[C@H](CNCc3cnc(N4CCOCC4)s3)[C@@H](O)[C@H]2O)n1`, the activation is -0.075%.

As to `COc1cc(NC(=O)COC(=O)c2cc(S(=O)(=O)N3CCOCC3)ccc2F)cc(OC)c1`, the activation is 1.31%.

As to `CCOC(=O)C1=CN(Cc2ccc(Br)cc2)S(=O)(=O)N(C)C1C` (stereo unspecified), the activation is -0.639%.

As for `COc1ccccc1-c1nnc(NC(=O)c2ccc3ncsc3c2)o1`, the activation was -3.99%.

As to `COc1ccc(CC(=O)N[C@@H]2c3cc(OC)c(OC)cc3C[C@H]2OCc2ccccc2)cc1`, the activation is -0.621%.

For `CC(C)c1ccc(/C=C/C(=O)NCCCN2CCOCC2)cc1`, the activation is 4.51%.

With `O=C(Nc1cccc(S(=O)(=O)N2CCOCC2)c1)C12CC3CC(CC(C3)C1)C2`, the activation is 12.4%.

Turning to `CN(C(=O)c1cccc(NC(=O)Cc2ccc(NC(=O)C3CCCN(C(=O)C4CC4)C3)cc2)c1)C1CC1` (stereo unspecified), the activation was -7.94%.

`C=CC[C@@H](Cc1ccc(F)cc1)C(=O)OC[C@H]1CCCN1C(=O)[C@H](CC=C)CC(=O)N(CCO)Cc1ccccc1`: the activation was 12.6%.

Regarding `CC(=O)NS(=O)(=O)c1ccc(NC(=O)C2C3C=CC(C3)C2C(=O)O)cc1` (stereo unspecified), the activation is -12.7%.

As to `NC(=O)N1CCc2ccccc21`, the activation is -5.85%.

For `COC(=O)CSc1nc(C)c2ccc(OC)cc2n1`, the activation is 16.3%.

For the molecule `COC(=O)Cc1[nH]n(-c2nc3ccccc3s2)c(=O)c1C(C)=Nc1ccc(OC)cc1`, the activation was -94.9%.

Turning to `O=C(NCc1cccnc1)C(=O)Nc1nc(-c2ccccc2)cs1`, the activation was 54.4%.

Regarding `Cc1ccc(CSc2nnc(-c3cnccn3)n2C)cc1`, the activation is 12.1%.

For `NS(=O)(=O)c1ccc(CCNC(=O)c2ccc(Cl)c(S(=O)(=O)N3CCCCCC3)c2)cc1`, the activation was -34.2%.

Take `Cc1ccccc1OCC(=O)Nc1ccc(S(=O)(=O)N2CCOCC2)cc1`: the activation was -5.13%.

Take `CC(C)COC(=O)c1ccc(NC(=O)C2C3C=CC(C3)C2C(=O)O)cc1` (stereo unspecified): the activation is 105% (active).

Regarding `O=C(CC(=O)c1cccnc1)c1ccccc1`, the activation is 48%.

Regarding `COc1cc(OC)c(C(=O)NNC(=O)c2ccccc2-n2cccc2)cc1OC`, the activation was 7.14%.

With `O=C(Cc1ccc(NC(=O)C2CCCN(C(=O)C3CCCCC3)C2)cc1)Nc1cccc(C(=O)N2CCCCC2)c1` (stereo unspecified), the activation is 2.88%.

Take `CC(=O)Nc1ccc(-c2csc(NC(=O)Nc3ccccc3)n2)cc1`: the activation is -48.4%.

`Cc1cc(OCc2cc(C(=O)NCc3cc(C(C)C)no3)no2)cc(C)c1Cl`: the activation is 84.2% (active).

In the case of `Cc1ccc2cc(/C=N/Nc3ccc(C(=O)O)cc3)c(Cl)nc2c1`, the activation was 99.2% (active).

With `Cc1ccccc1C(=O)Nc1ccccc1Sc1ccccc1`, the activation is -5.99%.

`O=C(c1cnn2ccccc12)N1CCc2ccccc21`: the activation is 91.5% (active).

Regarding `C=CCCC(=O)N1C[C@H]2CON(C)[C@H]2C[C@H]1c1cccc(Nc2ccccc2)c1`, the activation is 17.1%.

Regarding `COc1ccc(S(=O)(=O)N(C)C)cc1NC(=O)CSc1ncccn1`, the activation was 0.656%.

With `CCCc1nc(SCC(=O)Nc2ccc(S(=O)(=O)N(C)C)cc2)c2ccccc2n1`, the activation is -0.188%.

Turning to `Cc1ccc(OCc2cc(C(=O)N(C)CCc3ccccc3)no2)cc1C`, the activation is 111% (active).

Take `Cc1nc2ccc(N)nc2nc1C`: the activation is -1.9%.

With `Cc1cc(OCCCC(=O)Nc2cc(S(=O)(=O)N3CCOCC3)ccc2N2CCOCC2)ccc1Cl`, the activation is 2.58%.
